PubChem BioAssay (NCATS)
Inconclusive results are not listed. Calls of active or inactive are those of the source. Calls follow the shape of the dose curve; as a rule, active = well fitted cell-killing curve with a large enough effect; inconclusive = small, poorly fitted or top-dose-only effect, or effect the other way; inactive = no such curve, though single readings can be large or run the other way.

test: Viability qHTS for spleen associated tyrosine kinase inhibitor (SYKi) drug resistant MV4-11 cells (AID 1963824); conditions: SYKi-resistant MV4-11 viability, CellTiter-Glo, 72 h; series mostly up to 45 µM; also: nearly all actives have a fitted effect of over 35% in size
Method in brief: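 SYK inhibitor-resistant MV4-11 AML cells, 500 per well, added to predispensed compounds and incubated 72 hr at 37 C, 5% CO2. Viability measured by CellTiter-Glo luminescence after 10 min at room temperature.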
Potency is read from the fitted curve at half-maximal effect.

Compound	Potency
C/C=C(\C)C(=O)O[C@@H]1[C@@H](C)[C@]2(O)[C@@H]3C=C(C)C(=O)[C@H]3CC(CO)=C[C@H]2C2C(C)(C)[C@@]21OC(=O)C(C)CC (some centres not stated)	0.448 µM (active)
CC(=O)OC1C(O)CC2(C)C(CCC(C)C23Cc2c(O)cc(CO)c(C=O)c2O3)C1(C)C (configuration not stated)	11.2 µM (active)
c1ccc(Nc2nc3c(s2)CCCc2[nH]ncc2-3)nc1	14.6 µM (active)
COc1ccc(S(=O)(=O)Nc2c(C)cc(C)cc2C)cc1	20.6 µM (active)
CSCC1OC(n2cnc3c(N)ncnc32)C(O)C1O (configuration not stated)	inactive
Cc1cc2c(F)c(Oc3ncnn4cc(OCC(C)O)c(C)c34)ccc2[nH]1 (configuration not stated)	8.2 µM (active)
Cn1cc(C2=C(c3cn(CCCSC(=N)N)c4ccccc34)C(=O)NC2=O)c2ccccc21	0.411 µM (active)
